According to PubChem BioAssay (Tox21):
Unmarked numbers belong to inactive results. Records with an inconclusive call do not appear. Where a call stands in place of a potency, no number is given. Calls of active or inactive are those of the source. Unless noted, the call rests on the fitted dose curve; in most records, active means well fitted curve in the direction sought with a large enough effect in the repeat runs; inconclusive means weak or mixed curves; inactive means no such curve, though single readings can be large; an effect the other way counts as inactive or inconclusive.

Assays:
[1] = A CellTox Green Cytotoxicity Assay to monitor cytotoxicity in HepG2 cells - 8 hour (AID 1224890); further: nearly all actives have a fitted effect of over 45% in size
Outline: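 Measurements at 0, 8, 16, 24, 32 and 40 h of treatment captured CellTox Green fluorescence in HepG2 cells that had been co-plated with reagent and preincubated 5 h at 37 C/5% CO2.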

[2] = qHTS assay to identify small molecule antagonists of the estrogen receptor alpha (ER-alpha) signaling pathway using the BG1 cell line in the presence of 0.1 nM 17-beta-estradiol - cell viability counter screen (AID 1259241); further: nearly all actives have a fitted effect of over 40% in size
Outline: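 The cell line endogenously expresses full-length ER-alpha and carries four EREs driving luciferase. Cells are cultured 5 days hormone-free, treated 22 hr with compounds and 0.1 nM estradiol, then viability is read by fluorescence.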

[3] = qHTS assay to identify small molecule antagonists of the androgen receptor (AR) signaling pathway using the MDA cell line in the presence of 0.5 nM R1881 - cell viability counter screen (AID 1259242); further: nearly all actives have a fitted effect of over 45% in size
Outline: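 Concentration-response screen of compounds for toxicity in MDA-kb2 reporter cells: 16 hr at 37C with 0.5 nM R1881, endpoint live-cell protease fluorescence measured in the reporter wells.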

[4] = qHTS assay to identify small molecule phospholipidosis (PLD) inducers (AID 1259344; active means well fitted curve in the direction sought with a large enough effect; an effect the other way counts as inactive or inconclusive)
Outline: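 Accumulated phospholipid, stained red by LipidTOX during 24 h compound treatment of HepG2 cells at 37 C, is quantified from images as pit number and intensity, normalised per cell using Hoechst-stained nuclei.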

[5] = qHTS assay to identify small molecule HDAC inhibitors (AID 1259364);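 further: wild-type HCT-116 cells with endogenous class I/II HDAC activity; top concentration of the series differs between compounds; nearly all actives have a fitted effect of over 45% in size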
Outline: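 Screening used wild-type human colon HCT-116 cells incubated overnight, dosed with compounds for 2 hours, and assayed with a homogeneous luminogenic HDAC I/II reagent for 30 minutes at room temperature.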

[6] = qHTS assay to identify small molecule HDAC inhibitors - cell viability counter screen (AID 1259365); further: series mostly up to about 92 µM; nearly all actives have a fitted effect of over 50% in size
Outline: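 Viability readout: CellTiter-Glo luminescence. Wild-type HCT-116 cells, 2hr compound treatment following overnight attachment at 37 C.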

[7] = qHTS assay to identify small molecule agonists of the sonic hedgehog signaling (Shh) pathway (AID 1259368; calls by dose curve;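 further: NIH/3T3-derived 3T3Gli1-Luc cells carrying a stable Gli1-driven firefly luciferase reporter; series mostly up to about 92 µM; nearly all actives have a fitted effect of over 15% in size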)
Outline: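 Hedgehog pathway agonism scored by increased firefly luciferase luminescence in 3T3Gli1-Luc cells treated 24 hr at 37 C; detection used a 30 min room-temperature reagent incubation.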

[8] = qHTS assay to identify small molecule antagonists of the sonic hedgehog signaling (Shh) pathway (AID 1259369; calls by dose curve; further: nearly all actives have a fitted effect of over 45% in size)
Outline: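 NIH/3T3 stable Gli1-Luc clone, 2,000 cells/well, 4hr settle; cpd + conditioned medium 24hr; Luc reagent 30min RT; luminescence.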

[9] = target: Estrogen receptor beta (Homo sapiens) (UniProt Q92731); assay: qHTS assay to identify small molecule agonists of the estrogen receptor beta (ER-beta) signaling pathway (AID 1259377; active means well fitted activation curve with a large enough effect in the signal ratio in the repeat runs, not every such curve was filed as active; the % refers to the signal ratio)
Outline: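 A UAS-controlled beta-lactamase reporter in ER-beta-UAS-bla HEK293T cells reports receptor activation. Compounds act for 16 hr at 37C in 2% charcoal-stripped serum, and a FRET substrate is read by fluorescence after 2 hours.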

[10] = target: Estrogen receptor beta (Homo sapiens) (UniProt Q92731); assay: qHTS assay to identify small molecule antagonists of the estrogen receptor beta (ER-beta) signaling pathway (AID 1259378; active means well fitted inhibition curve with a large enough effect in the signal ratio in the repeat runs, not every such curve was filed as active; the % refers to the signal ratio)
Outline: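 Antagonist mode: compounds added to beta-lactamase reporter HEK293T ER-beta-UAS cells stimulated with E2 (1nM final), 16 hr at 37C. LiveBLAzer B/G FRET substrate, 2 hours room temperature, fluorescence read-out.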

[11] = qHTS assay to identify small molecule agonists of the androgen receptor (AR) signaling pathway in the presence of an antagonist - cell viability counter screen (AID 1259379);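 further: MDA-kb2 human breast cancer cells carrying an MMTV luciferase reporter; series mostly up to about 92 µM; nearly all actives have a fitted effect of over 25% in size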
Outline: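 MDA-kb2 viability measured by CellTiter-Fluor fluorescence in the same wells as the luciferase signal; nilutamide 3.0uM final; 15-point compound titration; 16 hr at 37C.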

[12] = qHTS assay to identify small molecule agonists of the estrogen receptor beta (ER-beta) signaling pathway - cell viability counter screen (AID 1259380); further: nearly all actives have a fitted effect of over 30% in size; further: potency means the concentration at half of the fitted maximal effect
Outline: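 Measured: luminescence from CellTiter-Glo after 30 min at room temperature, added to wells already read for the LiveBLAzer FRET reporter (2 hr substrate); ER-beta-UAS-bla HEK293T cells had 16 hr compound treatment at 37C, 5% CO2.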

[13] = qHTS assay to identify small molecule antagonists of the estrogen receptor beta (ER-beta) signaling pathway - cell viability counter screen (AID 1259382);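 further: HEK293T cells carrying ER-beta-UAS-bla reporter stimulated with estradiol; series mostly up to about 92 µM; nearly all actives have a fitted effect of over 55% in size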
Outline: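 Readout: luminescence, CellTiter-Glo, same wells as bla assay. System: ER-beta-UAS-bla GripTite HEK293T, 2% charcoal-stripped FBS. Exposure: compounds plus 1nM 17-beta-estradiol, 16 hr, 37C.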

[14] = qHTS assay to identify small molecule agonists or antagonists of the thyroid stimulating hormone receptor (TSHR) signaling pathway - wild type cell line counter screen (AID 1259384; calls by dose curve)
Outline: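 Counter screen in untransfected Hek293: compounds (15-point titration, triplicate) plus phosphodiesterase inhibitor Ro20-1724 added after 18 h plating; 30 min RT. Intracellular cAMP via competitive d2/cryptate immunoassay, 1 h incubation.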

[15] = qHTS assay to identify small molecule agonists of the sonic hedgehog signaling (Shh) pathway - cell viability counter screen (AID 1259366); further: nearly all actives have a fitted effect of over 50% in size
Outline: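 Viability measured fluorometrically (CellTiter-Fluor, 1hr, 37C) in 3T3 Gli1-Luc reporter cells after 23hr compound exposure within a 24hr incubation at 37C/5% CO2.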

[16] = target: Estrogen receptor (Homo sapiens) (UniProt P03372); assay: qHTS assay to identify small molecule agonists of the estrogen receptor alpha (ER-alpha) signaling pathway in the presence of an antagonist (AID 1259383; calls by dose curve; further: top concentration of the series differs between compounds; nearly all actives have a fitted effect of over 15% in size)
Outline: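 Quantitative HTS confirmation: compounds titrated at 15 concentrations onto estrogen-deprived VM7Luc4E2 cells carrying a four-ERE luciferase construct, with ICI-182,780 present at 10.0nM final. Signal is luminescence after 22hr exposure.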

[17] = qHTS assay to identify small molecule antagonists of the sonic hedgehog signaling (Shh) pathway - cell viability counter screen (AID 1259367); further: nearly all actives have a fitted effect of over 55% in size; further: potency means the concentration at half of the fitted maximal effect
Outline: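 CellTiter-Fluor signal in conditioned medium-stimulated 3T3 Gli1-Luc cells, 23 hr compound exposure, 37C.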

[18] = target: Estrogen receptor (Homo sapiens) (UniProt P03372); assay: qHTS assay to identify small molecule antagonists of the estrogen receptor alpha (ER-alpha) signaling pathway using the BG1 cell line in the presence of 0.1 nM 17-beta-estradiol (AID 1259244); further: nearly all actives have a fitted effect of over 50% in size
Outline: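 Compounds were tested against 0.1 nM (final) 17beta-estradiol in VM7Luc4E2 cells, which express full-length ER-alpha and an ERE-luciferase reporter; luminescence was recorded following 22 h exposure.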

Estrogen receptor beta (Homo sapiens), sequence (Q92731 whole entry, looked up): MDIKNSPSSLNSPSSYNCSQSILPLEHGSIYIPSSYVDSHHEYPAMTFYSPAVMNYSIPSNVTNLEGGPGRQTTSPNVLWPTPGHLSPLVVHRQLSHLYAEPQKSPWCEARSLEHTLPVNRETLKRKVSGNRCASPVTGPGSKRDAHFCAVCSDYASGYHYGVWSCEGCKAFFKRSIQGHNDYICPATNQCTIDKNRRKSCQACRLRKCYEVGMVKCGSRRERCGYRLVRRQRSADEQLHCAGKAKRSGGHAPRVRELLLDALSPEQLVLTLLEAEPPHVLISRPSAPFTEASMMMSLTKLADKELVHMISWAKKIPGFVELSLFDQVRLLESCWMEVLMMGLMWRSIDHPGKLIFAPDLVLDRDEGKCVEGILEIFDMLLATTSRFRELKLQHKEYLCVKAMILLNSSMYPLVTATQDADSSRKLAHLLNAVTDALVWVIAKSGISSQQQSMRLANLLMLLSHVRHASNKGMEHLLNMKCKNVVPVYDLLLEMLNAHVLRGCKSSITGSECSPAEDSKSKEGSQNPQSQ
Estrogen receptor (Homo sapiens), sequence (P03372 whole entry, looked up): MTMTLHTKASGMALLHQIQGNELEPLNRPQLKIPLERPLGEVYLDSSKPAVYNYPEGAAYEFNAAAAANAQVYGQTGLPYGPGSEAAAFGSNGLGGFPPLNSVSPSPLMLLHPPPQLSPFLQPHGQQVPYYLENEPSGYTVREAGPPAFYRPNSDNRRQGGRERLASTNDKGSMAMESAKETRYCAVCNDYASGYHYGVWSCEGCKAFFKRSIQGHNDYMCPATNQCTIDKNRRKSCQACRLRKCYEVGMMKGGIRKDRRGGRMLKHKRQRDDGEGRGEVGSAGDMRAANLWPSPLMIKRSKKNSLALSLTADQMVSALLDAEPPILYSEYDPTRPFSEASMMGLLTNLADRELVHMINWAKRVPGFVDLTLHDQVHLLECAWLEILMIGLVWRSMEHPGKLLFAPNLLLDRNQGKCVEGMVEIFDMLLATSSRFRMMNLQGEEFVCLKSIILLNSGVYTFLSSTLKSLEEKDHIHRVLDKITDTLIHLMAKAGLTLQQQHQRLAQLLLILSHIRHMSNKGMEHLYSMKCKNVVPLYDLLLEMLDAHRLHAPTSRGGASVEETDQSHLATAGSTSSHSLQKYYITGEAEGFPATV

Structure (SMILES)	Potency [1]	Potency [2]	outcome [3]	outcome [4]	Potency [5]	outcome [6]	Potency [7]	Potency [8]	outcome [9]	Potency [10]	Potency [11]	Potency [12]	outcome [13]	outcome [14]	Potency [15]	Potency [16]	PLD induction [4]	Potency [17]	Potency [18]
O=[N+]([O-])c1nccn1CO[C@@H](CO)[C@H](O)CO	inactive	inactive	inactive	inactive	inactive	inactive	inactive	inactive	inactive	inactive	inactive	inactive	inactive	inactive	–	–	–	–	–
NS(=O)(=O)c1cc(-c2nn[nH]n2)c(NCc2cccs2)cc1Cl	inactive	inactive	inactive	inactive	inactive	inactive	–	inactive	inactive	–	inactive	–	inactive	inactive	inactive	inactive	–	–	–
CN(C)CC[C@@H](c1ccc(Cl)cc1)c1ccccn1	inactive	inactive	inactive	–	inactive	inactive	inactive	–	–	–	inactive	–	inactive	inactive	inactive	–	19.5% [at 1.53 µM]	inactive	–
CCCCCCOc1ccc(N)cc1	inactive	inactive	inactive	–	–	–	inactive	–	–	–	inactive	17.2 µM (active)	–	–	inactive	–	–	inactive	inactive
ClC(Cl)Cl	inactive	inactive	inactive	inactive	inactive	inactive	inactive	–	–	inactive	inactive	inactive	inactive	inactive	–	–	–	42.9 µM (active)	–
C=O	inactive	inactive	inactive	inactive	inactive	inactive	inactive	inactive	inactive	inactive	inactive	inactive	inactive	inactive	inactive	–	–	inactive	–
NC/C=C/C(=O)O	inactive	inactive	inactive	inactive	inactive	inactive	–	inactive	–	–	inactive	–	inactive	inactive	inactive	–	–	inactive	–
Cc1ccc(C(C)C)cc1O	inactive	inactive	inactive	–	inactive	inactive	inactive	inactive	–	inactive	inactive	inactive	inactive	inactive	inactive	–	–	inactive	–
CCN1CC(CCN2CCOCC2)C(c2ccccc2)(c2ccccc2)C1=O (stereo not given)	inactive	inactive	inactive	inactive	inactive	–	inactive	–	inactive	inactive	inactive	inactive	inactive	inactive	–	–	–	–	–
